Test results reported in article PMC7862700, “An all-to-all approach to the identification of sequence-specific readers for epigenetic DNA modifications on cytosine”.

Key:
Experiment in all cases: DAPPL (digital affinity profiling via proximity ligation, sequencing); 10 mM Tris-HCl pH 7.5, 50 mM NaCl, 1 mM DTT, 4% glycerol, room temperature, 30 min; GST-TFs on glutathione beads, 16-mer random dsDNA library, 0.1% formaldehyde crosslink after washing; high values mean tight binding
FEV = target: T1, FEV (Homo sapiens, UniProt Q99581 1-238); conditions: protein: recombinant; tags: N-terminal GST; dsDNA, one strand shown
T1 sequence: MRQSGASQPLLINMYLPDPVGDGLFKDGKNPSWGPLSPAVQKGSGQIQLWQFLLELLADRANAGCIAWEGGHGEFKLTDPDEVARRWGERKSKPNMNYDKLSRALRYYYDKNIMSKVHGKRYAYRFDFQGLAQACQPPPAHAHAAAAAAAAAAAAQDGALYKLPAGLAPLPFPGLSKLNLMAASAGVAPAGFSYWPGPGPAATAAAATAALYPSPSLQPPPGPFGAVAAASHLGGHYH
Method in brief: (§1)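 Binding signal is defined as a hexamer's read frequency for one factor over its frequency for the tag-only sample. To obtain reads, GST-fused human transcription factors were expressed in yeast, captured on glutathione beads, barcoded with DNA and pooled with that sample. Pools met 200 nmole of a 16-mer random double-stranded DNA library in Tris/NaCl/DTT/glycerol buffer for 30 min at room temperature before washing, 0.1% formaldehyde crosslinking, proximity ligation (BsaI/T4 ligase, 1 h, 37 °C), PCR and Illumina NextSeq500 sequencing.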

ETV5 = ETV5 (Homo sapiens, UniProt P41161 1-510); conditions: protein: recombinant; tags: N-terminal GST; dsDNA, one strand shown
Chain of ETV5 (P41161 whole entry): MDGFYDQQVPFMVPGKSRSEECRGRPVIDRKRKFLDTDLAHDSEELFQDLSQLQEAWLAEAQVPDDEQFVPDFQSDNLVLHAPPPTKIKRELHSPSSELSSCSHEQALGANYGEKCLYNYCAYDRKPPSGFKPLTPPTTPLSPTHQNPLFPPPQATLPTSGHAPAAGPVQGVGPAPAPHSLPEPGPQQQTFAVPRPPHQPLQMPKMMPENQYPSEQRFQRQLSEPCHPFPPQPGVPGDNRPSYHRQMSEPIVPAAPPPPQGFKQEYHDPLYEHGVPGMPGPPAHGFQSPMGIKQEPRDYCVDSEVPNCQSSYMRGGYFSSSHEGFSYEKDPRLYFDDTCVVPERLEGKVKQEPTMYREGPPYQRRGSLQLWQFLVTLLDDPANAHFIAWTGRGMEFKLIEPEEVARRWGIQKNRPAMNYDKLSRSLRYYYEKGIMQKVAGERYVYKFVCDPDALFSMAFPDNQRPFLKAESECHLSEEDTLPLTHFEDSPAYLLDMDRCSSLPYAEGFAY
Method in brief: as §1

HSF1 = HSF1 (Homo sapiens, UniProt Q00613 1-529); conditions: protein: recombinant; tags: N-terminal GST; chain copies: 3; dsDNA, one strand shown
Chain of HSF1 (Q00613 whole entry): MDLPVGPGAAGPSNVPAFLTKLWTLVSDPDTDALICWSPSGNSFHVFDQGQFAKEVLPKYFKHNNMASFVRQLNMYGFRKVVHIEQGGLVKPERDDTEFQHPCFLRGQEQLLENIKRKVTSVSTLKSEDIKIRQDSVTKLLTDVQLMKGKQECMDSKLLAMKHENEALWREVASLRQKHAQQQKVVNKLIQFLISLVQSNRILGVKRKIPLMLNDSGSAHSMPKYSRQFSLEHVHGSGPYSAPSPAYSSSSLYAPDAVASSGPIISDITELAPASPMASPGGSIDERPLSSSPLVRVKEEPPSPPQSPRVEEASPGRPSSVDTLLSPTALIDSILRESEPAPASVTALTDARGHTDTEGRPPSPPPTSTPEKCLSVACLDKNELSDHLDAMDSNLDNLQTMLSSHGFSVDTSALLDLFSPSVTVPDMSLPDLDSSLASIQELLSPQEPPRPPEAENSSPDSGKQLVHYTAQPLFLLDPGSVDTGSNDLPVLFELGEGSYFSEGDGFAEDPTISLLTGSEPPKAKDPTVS
Method in brief: as §1

SPIC = target: T2, SPIC (Homo sapiens, UniProt Q8N5J4 1-248); conditions: protein: recombinant; tags: N-terminal GST; dsDNA, one strand shown
T2 sequence: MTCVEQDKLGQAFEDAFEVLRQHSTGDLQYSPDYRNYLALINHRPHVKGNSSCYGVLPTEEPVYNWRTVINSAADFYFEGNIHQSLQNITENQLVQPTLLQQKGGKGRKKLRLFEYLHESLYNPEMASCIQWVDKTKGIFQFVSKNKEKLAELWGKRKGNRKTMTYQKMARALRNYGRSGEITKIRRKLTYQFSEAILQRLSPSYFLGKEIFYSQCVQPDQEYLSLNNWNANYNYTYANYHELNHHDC
Method in brief: as §1

ELF4 = ELF4 (Homo sapiens, UniProt Q99607 1-663); conditions: protein: recombinant; tags: N-terminal GST; dsDNA, one strand shown
Chain of ELF4 (Q99607 whole entry): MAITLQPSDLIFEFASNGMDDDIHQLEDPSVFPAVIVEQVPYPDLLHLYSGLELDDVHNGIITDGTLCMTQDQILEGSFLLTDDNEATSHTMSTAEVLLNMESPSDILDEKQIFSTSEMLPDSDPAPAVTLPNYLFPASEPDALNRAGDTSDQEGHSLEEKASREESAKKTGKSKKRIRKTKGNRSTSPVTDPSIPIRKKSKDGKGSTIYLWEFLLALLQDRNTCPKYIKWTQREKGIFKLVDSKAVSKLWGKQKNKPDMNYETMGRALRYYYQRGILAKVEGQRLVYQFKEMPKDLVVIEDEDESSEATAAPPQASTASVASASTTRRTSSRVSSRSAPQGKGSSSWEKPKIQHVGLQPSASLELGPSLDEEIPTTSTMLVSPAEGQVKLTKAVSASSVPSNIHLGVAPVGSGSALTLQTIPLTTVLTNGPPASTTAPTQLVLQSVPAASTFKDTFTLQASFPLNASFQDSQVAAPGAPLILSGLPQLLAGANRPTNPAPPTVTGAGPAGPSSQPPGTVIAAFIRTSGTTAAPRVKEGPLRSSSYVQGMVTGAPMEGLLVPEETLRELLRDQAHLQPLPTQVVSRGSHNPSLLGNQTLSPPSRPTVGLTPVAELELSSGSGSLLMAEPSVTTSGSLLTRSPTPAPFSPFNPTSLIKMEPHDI
Method in brief: as §1

ELK4 = target: T3, ELK4 (Homo sapiens, UniProt P28324-2 1-405); conditions: protein: recombinant; tags: N-terminal GST; dsDNA, one strand shown
T3 sequence: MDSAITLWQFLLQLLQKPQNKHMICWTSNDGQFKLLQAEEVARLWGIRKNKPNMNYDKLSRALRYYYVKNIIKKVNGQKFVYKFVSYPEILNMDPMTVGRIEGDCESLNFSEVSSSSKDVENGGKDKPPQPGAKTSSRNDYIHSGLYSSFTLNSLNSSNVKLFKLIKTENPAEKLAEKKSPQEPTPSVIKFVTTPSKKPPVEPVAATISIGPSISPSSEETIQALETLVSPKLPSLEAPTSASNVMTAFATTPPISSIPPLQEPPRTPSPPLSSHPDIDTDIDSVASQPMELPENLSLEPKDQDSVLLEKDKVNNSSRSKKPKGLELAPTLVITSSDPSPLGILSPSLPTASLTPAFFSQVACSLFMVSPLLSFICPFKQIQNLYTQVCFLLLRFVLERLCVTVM
Method in brief: as §1

ETV2 = target: T4, ETV2 (Homo sapiens, UniProt O00321 1-342); conditions: protein: recombinant; tags: N-terminal GST; dsDNA, one strand shown
T4 sequence: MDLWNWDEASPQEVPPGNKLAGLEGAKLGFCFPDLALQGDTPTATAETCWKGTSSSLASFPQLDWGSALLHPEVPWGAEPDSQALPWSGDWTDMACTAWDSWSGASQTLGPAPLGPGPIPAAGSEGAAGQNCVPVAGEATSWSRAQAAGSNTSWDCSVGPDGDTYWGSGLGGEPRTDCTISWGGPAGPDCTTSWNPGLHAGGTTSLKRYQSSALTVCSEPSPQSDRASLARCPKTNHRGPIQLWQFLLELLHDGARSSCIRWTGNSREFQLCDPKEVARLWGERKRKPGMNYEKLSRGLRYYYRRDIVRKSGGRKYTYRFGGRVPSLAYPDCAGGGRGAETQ
Method in brief: as §1

ELF3 = target: T5, ELF3 (Homo sapiens, UniProt P78545 1-371); conditions: protein: recombinant; tags: N-terminal GST; dsDNA, one strand shown
T5 sequence: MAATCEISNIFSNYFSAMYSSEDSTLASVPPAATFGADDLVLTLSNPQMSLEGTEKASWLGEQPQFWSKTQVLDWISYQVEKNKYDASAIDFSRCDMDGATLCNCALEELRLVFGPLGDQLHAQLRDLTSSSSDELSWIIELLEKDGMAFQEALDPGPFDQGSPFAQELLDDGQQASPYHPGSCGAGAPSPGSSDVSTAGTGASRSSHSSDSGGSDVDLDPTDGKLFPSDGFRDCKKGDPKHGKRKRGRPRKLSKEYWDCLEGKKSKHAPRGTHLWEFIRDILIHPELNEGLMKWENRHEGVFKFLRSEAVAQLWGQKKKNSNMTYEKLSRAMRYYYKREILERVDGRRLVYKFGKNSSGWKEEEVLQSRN
Method in brief: as §1

CRX = CRX (Homo sapiens, UniProt O43186 1-299); conditions: protein: recombinant; tags: N-terminal GST; dsDNA, one strand shown
Chain of CRX (O43186 whole entry): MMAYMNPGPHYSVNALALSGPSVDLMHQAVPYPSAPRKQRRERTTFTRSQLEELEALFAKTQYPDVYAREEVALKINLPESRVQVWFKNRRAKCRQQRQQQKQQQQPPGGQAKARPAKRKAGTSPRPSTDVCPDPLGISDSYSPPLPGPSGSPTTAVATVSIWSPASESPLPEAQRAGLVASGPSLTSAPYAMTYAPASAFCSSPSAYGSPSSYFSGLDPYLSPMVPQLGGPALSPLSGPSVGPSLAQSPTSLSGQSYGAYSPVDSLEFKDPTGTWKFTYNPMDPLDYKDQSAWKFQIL
Method in brief: as §1

ETV1 = ETV1 (Homo sapiens, UniProt P50549 1-477); conditions: protein: recombinant; tags: N-terminal GST; dsDNA, one strand shown
Chain of ETV1 (P50549 whole entry): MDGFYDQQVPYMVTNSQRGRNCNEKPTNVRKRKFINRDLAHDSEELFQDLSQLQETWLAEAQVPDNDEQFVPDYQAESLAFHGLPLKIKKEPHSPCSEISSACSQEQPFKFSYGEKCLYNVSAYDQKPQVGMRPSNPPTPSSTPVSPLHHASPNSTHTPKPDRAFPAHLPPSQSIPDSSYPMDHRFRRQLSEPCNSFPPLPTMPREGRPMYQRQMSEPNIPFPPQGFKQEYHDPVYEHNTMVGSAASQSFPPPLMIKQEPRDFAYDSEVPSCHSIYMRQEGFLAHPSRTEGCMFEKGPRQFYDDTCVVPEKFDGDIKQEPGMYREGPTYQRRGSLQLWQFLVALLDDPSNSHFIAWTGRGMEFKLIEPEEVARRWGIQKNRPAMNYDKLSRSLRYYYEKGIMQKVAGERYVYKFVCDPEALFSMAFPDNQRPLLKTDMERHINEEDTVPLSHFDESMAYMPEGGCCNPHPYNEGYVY
Method in brief: as §1

ACATTT
binding signal (FEV): 1.46 fold enrichment (6-mer frequency, TF over GST control)
binding signal (ETV5): 1.44 fold enrichment (6-mer frequency, TF over GST control)
binding signal (HSF1): 1.3 fold enrichment (6-mer frequency, TF over GST control)
binding signal (SPIC): 1.25 fold enrichment (6-mer frequency, TF over GST control)
binding signal (ELF4): 1.41 fold enrichment (6-mer frequency, TF over GST control)
binding signal (ELK4): 1.36 fold enrichment (6-mer frequency, TF over GST control)
binding signal (ETV2): 1.68 fold enrichment (6-mer frequency, TF over GST control)
binding signal (ELF3): 1.6 fold enrichment (6-mer frequency, TF over GST control)
binding signal (CRX): 1.16 fold enrichment (6-mer frequency, TF over GST control)
binding signal (ETV1): 1.43 fold enrichment (6-mer frequency, TF over GST control)
